Common to all, as to details: mRNA level, 48 h; actives raise or lower the signal
Read-out in assay [1]: ABC Transporter (ABCB11), ABCB11 (gene 8647)
The experiment in a line: LTEA_HepaRG_ABCB11: Life Technologies and Expression Analysis (LTEA) Assay for ABC Transporter (ABCB11) using HepaRG (AID 2283463). Summed up: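 ABCB11 transcript levels are read by Fluidigm TaqMan qRT-PCR after 48 h chemical treatment of human HepaRG cells. Concentrations span 100 uM downward in half-log steps with 0.5% DMSO; gain or loss is fitted against DMSO controls.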

Read-out in assay [2]: Broad substrate specificity ATP-binding cassette transporter ABCG2 (Homo sapiens) (UniProt Q9UNQ0)
Description: LTEA_HepaRG_ABCG2: Life Technologies and Expression Analysis (LTEA) Assay for ABC Transporter (ABCG2) using HepaRG (AID 2283465). Summed up: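 Read-out is ABCG2 mRNA induction or loss quantified by qRT-PCR after 48 h chemical treatment of human HepaRG cells, normalized to three housekeeping genes. Concentrations reached 100 uM top in half-log steps; fitting was bidirectional against 0.5% DMSO.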

Read-out in assay [3]: ATP-citrate lyase (ACLY), ACLY (gene 47)
The experiment in a line: LTEA_HepaRG_ACLY: Life Technologies and Expression Analysis (LTEA) Assay for ATP-citrate lyase (ACLY) using HepaRG (AID 2283466). The procedure, abridged:
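HepaRG, 48 h exposure, 8-pt half-log dilutions (top 100 uM), 0.5% DMSO. Readout: ACLY mRNA, TaqMan qRT-PCR, housekeeping-normalized (ACTB/GAPDH/POLR2A). Bidirectional curve fit vs DMSO.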

Read-out in assay [4]: Peroxisomal acyl-coenzyme A oxidase 1 (ACOX1) gene, ACOX1 (gene 51)
The experiment in a line: LTEA_HepaRG_ACOX1: Life Technologies and Expression Analysis (LTEA) Assay for Peroxisomal acyl-coenzyme A oxidase 1 (ACOX1) gene using HepaRG (AID 2283467). Summed up: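 Measured by qRT-PCR against three housekeeping genes: ACOX1 transcript change in human HepaRG cells after 48 h dosing. Concentrations ran up to 100 uM in half-log steps. Curves were fitted bidirectionally relative to 0.5% DMSO.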

Read-out in assay [5]: Alkaline Phosphatase, Placental (ALPP) gene, ALPP (gene 250)
Description: LTEA_HepaRG_ALPP: Life Technologies and Expression Analysis (LTEA) Assay for Alkaline Phosphatase, Placental (ALPP) gene using HepaRG (AID 2283468).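 For AC50: differentiated human HepaRG liver cells in serum-free induction medium.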 Summed up:
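qRT-PCR readout of ALPP mRNA (Fluidigm TaqMan), normalized to ACTB/GAPDH/POLR2A, after 48 h chemical exposure of HepaRG cells; 8-point half-log series, top 100 uM, 0.5% DMSO vehicle. Bidirectional curve fit versus DMSO baseline.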

Read-out in assay [6]: Bcl-2 (BAD) gene, BAD (gene 572)
Description: LTEA_HepaRG_BAD: Life Technologies and Expression Analysis (LTEA) Assay for Bcl-2 (BAD) gene using HepaRG (AID 2283469). The procedure, abridged: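 BAD transcript change, measured by qRT-PCR against three housekeeping genes and fitted in both directions relative to 0.5% DMSO, after 48 h chemical treatment of human HepaRG liver cells at concentrations up to 100 uM.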

Read-out in assay [7]: Bcl-2 (BAX) gene, BAX (gene 581)
Description: LTEA_HepaRG_BAX: Life Technologies and Expression Analysis (LTEA) Assay for Bcl-2 (BAX) gene using HepaRG (AID 2283470). The procedure, abridged:
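Concentration-response endpoint fitted in both directions relative to 0.5% DMSO vehicle. Human HepaRG cultures receive test chemicals for 48 h at up to 100 uM; BAX mRNA is quantified by qRT-PCR against housekeeping genes.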

Read-out in assay [8]: adenosine kinase (ADK) gene, ADK (gene 132)
Description: LTEA_HepaRG_ADK: Life Technologies and Expression Analysis (LTEA) Assay for adenosine kinase (ADK) gene using HepaRG (AID 2283471). The procedure, abridged: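 HepaRG (human liver), 48 h chemical exposure, 8-pt half-log series, top 100 uM, 0.5% DMSO vehicle. Readout: ADK mRNA by qRT-PCR vs housekeeping genes; bidirectional curve fit relative to DMSO baseline.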

Read-out in assay [9]: Alpha-fetoprotein (AFP) gene, AFP (gene 174)
The experiment in a line: LTEA_HepaRG_AFP: Life Technologies and Expression Analysis (LTEA) Assay for Alpha-fetoprotein (AFP) gene using HepaRG (AID 2283472). Summed up:
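After a 48 h plating period, cells are moved to serum-free induction medium and dosed in duplicate (100 uM maximum, half-log dilutions, 0.5% DMSO) for another 48 h. Total RNA goes to TaqMan qRT-PCR; AFP signal is housekeeping-normalized.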

Read-out in a further assay: BCL2L11 (gene 10018)
The experiment in a line: LTEA_HepaRG_BCL2L11: Life Technologies and Expression Analysis (LTEA) Assay for Bcl-2 (BCL2L11) gene using HepaRG (AID 2283473). The procedure, abridged: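 HepaRG, 48 h exposure, 8-pt half-log series from 100 uM in 0.5% DMSO, duplicates; qRT-PCR (Fluidigm TaqMan) for BCL2L11, housekeeping-normalized; bidirectional curve fit relative to DMSO baseline.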

Read-out in assay [10]: Apolipoprotein A-V (APOA5) gene, APOA5 (gene 116519)
The experiment in a line: LTEA_HepaRG_APOA5: Life Technologies and Expression Analysis (LTEA) Assay for Apolipoprotein A-V (APOA5) gene using HepaRG (AID 2283474). Summed up: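 HepaRG, 48 h chemical exposure in serum-free induction medium, 8-pt half-log series (top 100 uM), 0.5% DMSO vehicle, duplicates. Readout: APOA5 mRNA by qRT-PCR, housekeeping-normalized; bidirectional fit vs DMSO baseline.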

Read-out in assay [11]: Apoptosis regulator Bcl-2 (Homo sapiens) (UniProt P10415)
The experiment in a line: LTEA_HepaRG_BCL2: Life Technologies and Expression Analysis (LTEA) Assay for Bcl-2 gene using HepaRG (AID 2283475). The procedure, abridged:
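Expression change of BCL2 mRNA in HepaRG after 48 h dosing, quantified by TaqMan qRT-PCR against three endogenous controls. Concentration-response used eight points up to 100 uM, vehicle 0.5% DMSO.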

Read-out in assay [12]: Bcl-2 (BID) gene, BID (gene 637)
The experiment in a line: LTEA_HepaRG_BID: Life Technologies and Expression Analysis (LTEA) Assay for Bcl-2 (BID) gene using HepaRG (AID 2283476). Summed up: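 Gain or loss of BID expression is fitted relative to 0.5% DMSO vehicle. Human HepaRG liver cells received a 48 h chemical exposure over an eight-point concentration range.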

Read-out in the next assay: Caspase-3 (Homo sapiens) (UniProt P42574)
The experiment in a line: LTEA_HepaRG_CASP3: Life Technologies and Expression Analysis (LTEA) Assay for cysteine-aspartic acid protease (CASP3) using HepaRG (AID 2283477). The procedure, abridged: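 HepaRG, 48 h exposure, 8 conc. (top 100 uM, half-log steps, duplicate), 0.5% DMSO vehicle; qRT-PCR of CASP3 transcript, housekeeping-normalised (ACTB/GAPDH/POLR2A); bidirectional curve fit vs DMSO baseline.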

Read-out in assay [13]: Cytochrome P450 (CYP24A1), CYP24A1 (gene 1591)
The experiment in a line: LTEA_HepaRG_CYP24A1: Life Technologies and Expression Analysis (LTEA) Assay for Cytochrome P450 (CYP24A1) using HepaRG (AID 2283478). The procedure, abridged:
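qRT-PCR read-out: CYP24A1 transcript levels normalized to three housekeeping genes, bidirectional curve fits against 0.5% DMSO baseline. Human HepaRG cells treated 48 h with chemicals at eight concentrations from 100 uM in half-log steps.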

Read-out in assay [14]: Cytochrome P450 (CYP1A2), CYP1A2 (gene 1544)
Description: LTEA_HepaRG_CYP1A2: Life Technologies and Expression Analysis (LTEA) Assay for Cytochrome P450 (CYP1A2) using HepaRG (AID 2283479). Summed up:
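HepaRG, 48 h exposure, top 100 uM, half-log 8-pt, 0.5% DMSO vehicle, duplicates. Readout: TaqMan qRT-PCR of CYP1A2 mRNA, housekeeping-normalized (ACTB/GAPDH/POLR2A). Gain/loss fit relative to DMSO baseline.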

Read-out in assay [15]: cysteine-aspartic acid protease (CASP8), CASP8 (gene 841)
The experiment in a line: LTEA_HepaRG_CASP8: Life Technologies and Expression Analysis (LTEA) Assay for cysteine-aspartic acid protease (CASP8) using HepaRG (AID 2283480). Summed up: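 HepaRG, 48 h exposure, duplicate wells; 8 conc, half-log from 100 uM, 0.5% DMSO. Serum-free induction medium. CASP8 mRNA by TaqMan qRT-PCR, norm. ACTB/GAPDH/POLR2A; gain/loss fitted vs DMSO.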

Read-out in assay [16]: Cytochrome P450 (CYP2B6), CYP2B6 (gene 1555)
The experiment in a line: LTEA_HepaRG_CYP2B6: Life Technologies and Expression Analysis (LTEA) Assay for Cytochrome P450 (CYP2B6) using HepaRG (AID 2283481). The procedure, abridged: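 Read-out is CYP2B6 mRNA by TaqMan qRT-PCR, normalized to three housekeeping genes and fitted bidirectionally against 0.5% DMSO baseline. Human HepaRG cells received test chemicals for 48 h, top concentration 100 uM, half-log dilutions.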

Read-out in assay [17]: Cytochrome P450 2C19 (Homo sapiens) (UniProt P33261)
Description: LTEA_HepaRG_CYP2C19: Life Technologies and Expression Analysis (LTEA) Assay for CYP2C19 using HepaRG (AID 2283482). The procedure, abridged:
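HepaRG, 48 h chemical exposure, 8-pt half-log series from 100 uM in 0.5% DMSO, duplicates. Readout: CYP2C19 mRNA by TaqMan qRT-PCR, housekeeping-normalized. Bidirectional fit vs DMSO baseline; phenobarbital 1mM as induction control.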

Read-out in assay [18]: ABC Transporter (ABCC2), ABCC2 (gene 1244)
The experiment in a line: LTEA_HepaRG_ABCC2: Life Technologies and Expression Analysis (LTEA) Assay for ABC Transporter (ABCC2) using HepaRG (AID 2283464). Summed up:
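qRT-PCR (TaqMan, Fluidigm array) read-out of ABCC2 mRNA, normalized to three housekeeping genes. Differentiated HepaRG cells were treated 48 h in serum-free induction medium with 8-point half-log series from 100 uM in 0.5% DMSO; curves fitted bidirectionally relative to DMSO.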

A word on the AC50: it is the concentration giving half of the maximal activity seen.

Calls of active or inactive are those of the source. Rule for the calls: active = hit-call score of the fitted dose curve at least 0.9, where 1 is the maximum; inactive = score below 0.9.

Sequence of Broad substrate specificity ATP-binding cassette transporter ABCG2 (Homo sapiens) (Q9UNQ0 whole entry, looked up): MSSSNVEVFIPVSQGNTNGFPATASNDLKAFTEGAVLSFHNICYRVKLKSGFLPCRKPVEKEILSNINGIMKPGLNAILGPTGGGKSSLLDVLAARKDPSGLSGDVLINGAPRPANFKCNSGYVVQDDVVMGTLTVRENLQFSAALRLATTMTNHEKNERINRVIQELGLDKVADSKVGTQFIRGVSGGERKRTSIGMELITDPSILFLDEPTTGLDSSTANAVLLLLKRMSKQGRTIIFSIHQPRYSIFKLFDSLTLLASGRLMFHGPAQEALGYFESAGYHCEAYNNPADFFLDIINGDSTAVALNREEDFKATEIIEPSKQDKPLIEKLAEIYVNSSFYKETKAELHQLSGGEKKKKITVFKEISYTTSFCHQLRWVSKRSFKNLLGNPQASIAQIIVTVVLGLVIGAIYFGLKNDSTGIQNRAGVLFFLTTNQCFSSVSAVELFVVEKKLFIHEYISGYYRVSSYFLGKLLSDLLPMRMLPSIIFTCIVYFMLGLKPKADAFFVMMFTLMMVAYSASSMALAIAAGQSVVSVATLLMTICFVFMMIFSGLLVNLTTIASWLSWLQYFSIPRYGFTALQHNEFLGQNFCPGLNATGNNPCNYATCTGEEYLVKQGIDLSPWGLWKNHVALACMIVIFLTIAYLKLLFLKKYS
Sequence of Cytochrome P450 2C19 (Homo sapiens) (P33261 whole entry, looked up): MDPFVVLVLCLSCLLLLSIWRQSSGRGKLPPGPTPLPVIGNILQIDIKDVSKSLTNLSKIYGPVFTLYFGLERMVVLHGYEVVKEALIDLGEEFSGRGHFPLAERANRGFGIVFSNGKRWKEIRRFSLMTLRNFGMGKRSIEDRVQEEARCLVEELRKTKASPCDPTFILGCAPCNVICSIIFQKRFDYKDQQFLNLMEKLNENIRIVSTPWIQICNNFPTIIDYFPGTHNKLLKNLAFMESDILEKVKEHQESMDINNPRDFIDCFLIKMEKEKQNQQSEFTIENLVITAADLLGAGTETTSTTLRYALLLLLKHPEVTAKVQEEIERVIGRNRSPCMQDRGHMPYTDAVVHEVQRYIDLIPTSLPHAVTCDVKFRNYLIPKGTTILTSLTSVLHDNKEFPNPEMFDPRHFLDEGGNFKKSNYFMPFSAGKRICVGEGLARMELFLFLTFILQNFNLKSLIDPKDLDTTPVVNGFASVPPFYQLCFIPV
Sequence of Caspase-3 (Homo sapiens) (P42574 whole entry, looked up): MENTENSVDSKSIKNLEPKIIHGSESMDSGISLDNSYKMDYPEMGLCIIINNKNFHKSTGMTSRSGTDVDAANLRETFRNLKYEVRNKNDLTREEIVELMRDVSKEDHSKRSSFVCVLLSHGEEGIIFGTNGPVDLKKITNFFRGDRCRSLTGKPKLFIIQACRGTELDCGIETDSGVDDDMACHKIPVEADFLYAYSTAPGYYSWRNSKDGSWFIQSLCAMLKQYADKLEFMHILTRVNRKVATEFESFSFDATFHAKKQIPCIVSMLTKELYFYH
Sequence of Apoptosis regulator Bcl-2 (Homo sapiens) (P10415 whole entry, looked up): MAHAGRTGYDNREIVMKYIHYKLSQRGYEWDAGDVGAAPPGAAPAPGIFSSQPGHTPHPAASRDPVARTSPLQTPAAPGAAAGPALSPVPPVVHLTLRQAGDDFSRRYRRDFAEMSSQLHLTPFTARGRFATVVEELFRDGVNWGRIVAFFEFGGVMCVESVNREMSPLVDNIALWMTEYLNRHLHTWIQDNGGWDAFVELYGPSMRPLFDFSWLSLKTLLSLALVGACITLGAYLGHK

Take `Cn1c(=O)cc(Oc2ccc(F)cc2F)c2cnc(NCC(C)(C)O)nc21`: the AC50 is 12.7 µM (active) in [1]; 20.7 µM (active) in assay [5]; 16 µM (active) in assay [14]; 6.6 µM (active) in assay [16]; 14.6 µM (active) in [17]. Besides, the molecule was called inactive in assay [2], in assay [3], in assay [4], in assay [6], in assay [7] and in assay [8]. For the same molecule, the molecule was called inactive (in [9]; with BCL2L11 (gene 10018); in assay [10]; in assay [11]; in [12]; in the assay with Caspase-3 (Homo sapiens)). In addition, the result in assay [13] and in [15] was inactive.

In the case of `CCN(C(=O)c1cc(C)cc(OC[C@H](C)Nc2ccncc2)c1)C(C)C`, the half-maximal activity concentration (AC50) in [1] was 25.1 µM (active); in [3], 33.8 µM (active); in assay [4], 20.1 µM (active); in assay [5] it was 6.7 µM (active); in assay [9], 23.7 µM (active); in assay [10] it was 55 µM (active). The AC50 was 0.143 µM (active) in assay [12]; 19.6 µM (active) in the assay with Caspase-3 (Homo sapiens); 12.7 µM (active) in [14]; 7.91 µM (active) in [16]; 8.16 µM (active) in assay [17]. For the same molecule, the molecule was called inactive (in assay [2]; in assay [6]; in [7]; in assay [8]; in the assay with BCL2L11 (gene 10018); in assay [11]). Besides, the molecule was classed as inactive in assay [13] and in assay [15].

On to `O=C(O)c1cccc(Oc2ccccc2)c1`, for which the molecule was classed as inactive in assay [1], in assay [18], in assay [2], in [3], in assay [4] and in [5]. For the same molecule, the molecule was classed as inactive (in [6]; in assay [7]; in assay [8]; with BCL2L11 (gene 10018); in [10]; in assay [11]). Moreover, the outcome (in assay [12]; in the assay with Caspase-3 (Homo sapiens); in assay [13]) was inactive. For the same molecule, the AC50 in assay [14] is 30 µM (active); in assay [16] it was 34.7 µM (active); in assay [17], 31.2 µM (active).

Source of the values: PubChem BioAssay (EPA / NIEHS).
